Laboratory results as given in PubChem BioAssay AID588342 (National Center for Advancing Translational Sciences (NCATS), 2011).
In all, about 360,000 compounds went through this assay and about 25,000 (6.9%) were called active. A call without a number means that no potency is given here. Roughly 9% stayed inconclusive and do not appear here. Calls follow the shape of the dose curve; as a rule, active = well fitted inhibition curve with a large enough effect; inconclusive = small, poorly fitted or top-dose-only effect; inactive = flat fitted curve, though single readings scatter. This excerpt belongs to a sample that is enriched for actives.

These molecules were tested against Luciferin 4-monooxygenase (Photinus pyralis) (UniProt P08659) (assay: qHTS profiling assay for firefly luciferase inhibitor/activator using purifed enzyme and Km concentrations of substrates (counterscreen for miR-21 project)). Details: purified FLuc, luminescence inhibition; series mostly up to 57.5 µM.
Summary of the method: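 Biochemical qHTS of compounds, final roughly 60 µM downward over six points, against 10 nM purified firefly luciferase using Km concentrations of substrates (10 uM D-luciferin, 10 uM ATP) in Tris acetate pH 7.5 buffer; luminescence output.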
Also: nearly all actives have a fitted effect of over 55% in size.
Potency is read from the fitted curve at half-maximal effect.

Sequence of Luciferin 4-monooxygenase (Photinus pyralis) (P08659 whole entry, looked up): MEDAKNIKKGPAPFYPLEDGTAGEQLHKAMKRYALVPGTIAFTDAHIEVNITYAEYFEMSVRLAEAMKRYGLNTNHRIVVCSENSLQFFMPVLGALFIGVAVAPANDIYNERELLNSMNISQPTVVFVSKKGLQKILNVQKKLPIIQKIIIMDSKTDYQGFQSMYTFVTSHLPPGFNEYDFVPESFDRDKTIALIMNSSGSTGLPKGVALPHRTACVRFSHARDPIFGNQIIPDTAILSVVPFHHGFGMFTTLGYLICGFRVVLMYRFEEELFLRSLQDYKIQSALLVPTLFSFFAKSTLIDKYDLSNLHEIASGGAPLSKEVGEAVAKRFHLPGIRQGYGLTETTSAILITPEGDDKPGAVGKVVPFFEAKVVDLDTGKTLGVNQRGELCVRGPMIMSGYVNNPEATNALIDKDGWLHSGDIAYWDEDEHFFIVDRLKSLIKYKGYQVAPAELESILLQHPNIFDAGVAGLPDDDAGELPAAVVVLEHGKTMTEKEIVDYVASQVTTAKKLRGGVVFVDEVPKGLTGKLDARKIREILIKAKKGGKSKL

| Structure (SMILES) | Potency |
| --- | --- |
| CC(C)(c1ccccc1)c1ccc(OCCN2CCCC2)cc1 | inactive |
| C=CCn1c(=O)c(C(=O)Nc2ncccc2O)c(O)c2ccccc21 | inactive |
| CCOc1ccc(NC(=O)Nc2ccc(N(C)C(C)=O)cc2)cc1 | inactive |
| O=C(CSc1nnc(C2CC2)n1Cc1ccccc1)Nc1cccnc1Cl | inactive |
| CCC(C)NC(=O)Cn1c(=O)n(-c2ccc(Cl)cc2)c(=O)c2c3c(sc21)CCCC3 (centres undefined) | inactive |
| Cc1ccc(-c2nc3ccccc3[nH]2)cc1N | 2.39 µM (active) |
| Cc1ccc(N2CC(NC(=O)Cc3cccs3)CC2=O)cc1 (centres undefined) | inactive |
| C/C(=N\c1nc2ccccc2n1C)c1cc(Cl)ccc1O | inactive |
| Cc1ccc2occ(/C=N/NC(=O)c3ccccc3C)c(=O)c2c1 | inactive |
| Cc1ccc(NC(=O)CCCNC(=O)c2ccc(Cl)cc2)cc1S(=O)(=O)N1CCOCC1 | inactive |
| CC(C)NC(=O)NCCCCCCS(C)=O (centres undefined) | inactive |
| Cn1nnc(NC(=S)NC(=O)c2ccccc2)n1 | inactive |
| COc1ccc(NC(=O)CCC(=O)Nc2cc(OC)c(NC(=O)c3ccco3)cc2OC)c(OC)c1 | inactive |
| COc1ccccc1Cc1nc2ccccc2nc1SCC(=O)N1CCCc2ccccc21 | inactive |
| CCOC(=O)N1CCN(Cc2nc3cc(NC(C)=O)ccc3n2C)CC1 | inactive |
| COc1ccc(CCNC(=O)C(=O)NCC(c2ccco2)S(=O)(=O)c2cccs2)cc1OC (centres undefined) | inactive |
| Cc1ccc(C(=O)N/N=C/c2sc(=O)n(Cc3cccc(C(=O)O)c3)c2Cl)cc1 | 16.9 µM (active) |
| Cc1cc(C(=O)Nc2ccc(C)c(S(=O)(=O)N3CCOCC3)c2)c2ccccc2n1 | inactive |
| COCCCNC(=O)COc1cc(C)c(Cl)c(C)c1 | inactive |
| COc1ccc(C(=O)NCC(c2ccc(N(C)C)cc2)N2CCc3ccccc32)c(OC)c1 (centres undefined) | inactive |
| COc1ccc(CCN(C(=O)COc2ccccc2)c2nc(-c3ccccc3)cs2)cc1OC | inactive |
| O=C(CC1N=C2c3ccccc3N=C(SCc3ccc(F)cc3)N2C1=O)NCc1cccs1 (centres undefined) | inactive |
| COc1ccc(/C=C(/NC(=O)c2ccco2)C(=O)Nc2ccc(C(C)=O)cc2)cc1 | inactive |
| CCn1c(SCC(=O)N/N=C/C=C/c2ccccc2[N+](=O)[O-])nnc1-c1ccccc1 | inactive |
| CN1C2CCC1/C(=C\c1ccccc1Cl)C(=O)/C2=C\c1ccccc1Cl | inactive |
| CCOC(=O)c1c(NC(C)=O)sc2c(O)c(Br)ccc12 | inactive |

| Structure (SMILES) | Potency |
| --- | --- |
| CCn1c(=O)n(CC)c2cc(N3CCCC3)c(NC(=O)c3ccccc3Br)cc21 | inactive |
| O=c1c2ccccc2nc(N/N=C/c2ccccc2)n1O | 1.51 µM (active) |
| COc1ccc(Br)cc1CN1CCN(C(=O)c2cccc(OC)c2OC)CC1 | inactive |
| CN(CC(=O)NCCc1ccc(F)cc1)CC(=O)Nc1ccc(F)c(F)c1F | inactive |
| O=C(CNC(=O)c1ccc(F)cc1)c1ccccc1 | 19 µM (active) |
| COc1ccccc1Nc1cc(C(=O)NCCCN(C)C2CCCCC2)c2ccccc2n1 | inactive |
| CCS(=O)(=O)N1CCC(n2c(C)nc3cccnc32)CC1 | inactive |
| CCn1c(NC(=O)c2nn(C)cc2Br)nc2ccccc21 | inactive |
| Cc1ccoc1C(=O)Nc1cccc(Oc2ccccc2)c1 | 6.75 µM (active) |
| O=C(CNCc1ccc(Cl)cc1)Nc1cccc(C(=O)O)c1 | inactive |
| CC(C)Nc1ccc(-n2nc3ccccc3[n+]2[O-])cc1 | 1.9 µM (active) |
| CCOC(=O)c1ccc(NC(=S)N2CCCC2)cc1 | inactive |
| O=C(O)c1ccc(/C=N/NC(=S)NCc2ccccc2)cc1 | inactive |
| COc1ccc(Cn2ccn(CC(=O)Nc3cc(C)ccc3C)c(=O)c2=O)cc1 | inactive |
| Cc1cccc(OCCCC(=O)Nc2sc3c(c2C(N)=O)CCC(C)C3)c1 (centres undefined) | inactive |
| N#Cc1ccccc1NC(=O)c1cccc(COc2ccc(Cl)cc2Cl)c1 | 13.5 µM (active) |
| COC(=O)N/N=C/c1ccc(/C=N/NC(=O)OC)cc1 | inactive |
| CC1CCc2c(sc3c2C2=NS(=O)(=O)CCN2C=N3)C1 (centres undefined) | inactive |
| Cc1ccc(C2=Nc3c(ccc4ccccc34)C(c3ccncc3)=NN2)cc1 | inactive |
| Cc1nc(C(=O)Nc2ccc(Cl)cc2)sc1C1(C)CC(c2ccccc2)=NO1 (centres undefined) | inactive |
| NNC(=O)c1ccc(Cl)cc1Cl | inactive |
| O=C(Nc1sc2c(c1C(=O)O)CCC2)c1ccccc1F | 26.9 µM (active) |
| COc1ccc(-c2cc(C(F)(F)F)nc(NCc3cccnc3)n2)cc1 | inactive |
| COc1ccc(/C=C2\SC(=O)N(CCC(=O)NC3CCS(=O)(=O)C3)C2=O)cc1 (centres undefined) | 10.7 µM (active) |
| COc1ccc(Oc2coc3cc(OC(=O)c4cncc(Br)c4)ccc3c2=O)cc1 | inactive |
| COc1cccc(/C=C/C(=O)OCC(=O)N2CCN(c3ccccc3)CC2)c1 | inactive |

| Structure (SMILES) | Potency |
| --- | --- |
| CCOC(=O)C1CCCN(C(=O)c2ccc(-n3ccc4ccccc43)s2)C1 (centres undefined) | inactive |
| COCCNS(=O)(=O)c1cc(-c2nn3c(C)nnc3c3ccccc23)ccc1C | inactive |
| O=C(c1cc2cc(Br)cc(Br)c2oc1=O)N1CCOCC1 | inactive |
| c1ccc(CN=C2Nc3ccccc3CS2)nc1 | 12 µM (active) |
| S=C(c1ccc(-c2ccccc2)o1)N1CCCCC1 | 2.69 µM (active) |
| COc1ccccc1N1CCN(c2ncnc3onc(-c4cccc(Cl)c4)c23)CC1 | inactive |
| CCOc1cccc(CNC(=O)c2ccc(N3CCCC3)c(NC(=O)Nc3ccccc3CC)c2)c1 | inactive |
| COCCn1c(C)cc(C(=O)CSc2nnc(C3CC3)n2C2CC2)c1C | 19 µM (active) |
| CCN(CC)S(=O)(=O)c1cc(C(=O)Nc2cc(S(=O)(=O)N3CCOCC3)ccc2N2CCCC2)ccc1F | inactive |
| Cc1ccc(OCC(=O)Nc2ccccc2C(=O)NC2CC2)cc1 | inactive |
| O=C1CC(c2ccccc2)=NN1c1ccc([N+](=O)[O-])cc1 | 13.5 µM (active) |
| CCC(C(=O)Nc1cccc(-c2nc3cccnc3s2)c1C)c1ccccc1 (centres undefined) | inactive |
| CC(C)CC(=O)Nc1ccc(Cc2ccncc2)cc1 | inactive |
| O=c1c2cc(-c3ccccc3)sc2nc2n1N=C(c1cccs1)CS2 | 0.601 µM (active) |
| CCOc1ccccc1CNC(=O)C1CCCN(S(=O)(=O)c2ccc3c(ccn3C)c2)C1 (centres undefined) | inactive |
| O=C(NNC(=S)Nc1ccc(Br)cc1Cl)c1ccco1 | 16.9 µM (active) |
| Fc1ccc2[nH]c3c(N4CCN(Cc5ccc6c(c5)OCO6)CC4)ncnc3c2c1 | inactive |
| CCCCC(=O)OC1=CN(Cc2ccccc2)S(=O)(=O)c2ccccc21 | inactive |
| Cc1cccc(-n2ncc(C(=O)N3CCN(c4ccc(Cl)cc4)CC3)c2C2CCN(C(=O)OC(C)(C)C)CC2)c1 | inactive |
| O=C(CSc1ccc(-c2ccccc2)nn1)NCC1CCCO1 (centres undefined) | inactive |
| COc1cc(OC)c(C(=O)OC(C)C(=O)Nc2cc(C(F)(F)F)ccc2Cl)cc1OC (centres undefined) | inactive |
| Cc1ccc(CN2CCc3nc(N4CCN(C)CC4)ncc3C2)cc1 | inactive |
| Cc1ccc(S(=O)(=O)Nc2nc3ccccc3nc2N2CCc3ccccc3C2)cc1 | inactive |
| COc1ccccc1OCCNc1cc(N2CCOCC2)ccc1[N+](=O)[O-] | 15.1 µM (active) |
| COc1ccc(NC(=O)CN2C(=O)CSC2=O)cc1 | inactive |
| CCCn1c2ccccc2c2cnn(CC(=O)NCCCOC(C)C)c(=O)c21 | inactive |

| Structure (SMILES) | Potency |
| --- | --- |
| c1ccc(-c2ccc(OCCN3CCOCC3)cc2)cc1 | 16.9 µM (active) |
| Cc1ccc(S(=O)(=O)n2nc(C)c(S(=O)(=O)N3CCCCCC3)c2C)cc1 | inactive |
| O=C(NCc1ccccc1Cl)C1=Cc2cc(Br)ccc2OC1 | inactive |
| Cc1ccc(C(=O)NCCc2nnc(SCC(=O)Nc3cccc(C(=O)O)c3)n2C)cc1 | 10.7 µM (active) |
| O=C(Cn1cnc2c(cnn2-c2ccc(F)cc2)c1=O)NCCc1ccccc1 | inactive |
| CCCCC(=O)NCc1ccc(F)cc1 | inactive |
| COC(=O)c1ccc(/C=N/NC(=O)C(=O)N2CCCCCC2)cc1 | inactive |
| Cc1ccc(NC(=O)c2cc(S(=O)(=O)NCCC3=CCCCC3)ccc2F)cc1C | inactive |
| CCN(CC)CCN1C(=O)C(=O)/C(=C(/O)c2ccc(OC)c(OC)c2)C1c1ccccn1 (centres undefined) | inactive |
| Cc1ccc2c(N)c(C(=O)c3ccccc3)sc2n1 | 21.3 µM (active) |
| Cc1ccc(NC(=O)Nc2cccnc2)cc1 | 10.7 µM (active) |
| O=C(COc1ccc(Br)cc1F)NC1CCN(Cc2ccccc2)CC1 | inactive |
| CCCc1cc(=O)n2[nH]c(C)c(-c3ccc(Cl)cc3)c2n1 | inactive |
| CCOc1cccc(C(=O)Nc2cnn(Cc3ccccc3)c2)c1 | inactive |
| O=C1/C(=C/c2ccc(F)cc2)SC(=S)N1CCCC(=O)N1CCCCC1CCO (centres undefined) | inactive |
| Cc1nn(-c2ccccc2)c(C)c1/C=C/C(=O)OC(C)C(N)=O (centres undefined) | inactive |
| O=C(CSc1ncn[nH]1)NCc1ccc2c(c1)OCO2 | inactive |
| CNS(=O)(=O)c1ccc(NC(=O)Nc2ccc3c(c2)OCO3)cc1 | 6.01 µM (active) |
| Nc1c(Cl)cc(S(N)(=O)=O)cc1S(N)(=O)=O | inactive |
| O=C(c1cc(-c2ccc(F)cc2)on1)N1CCN(c2ccc(F)cc2)CC1 | inactive |
| CCOc1ccc(NC(=O)C(CC(C)C)N2Cc3ccccc3C2=O)cc1 (centres undefined) | inactive |
| COc1ccc(NS(=O)(=O)c2cc3c(cc2C)N(C(C)=O)CCO3)cc1 | inactive |
| Cc1ccc(NC(=O)NC(=O)c2ccccc2)cc1F | inactive |
| O=C(NCc1ccccc1)c1ccc2c(c1)nc1n2CCCCC1 | 19 µM (active) |
| Cc1ccc(C(=O)Nc2cc3c(cc2N2CCCC2)n(C)c(=O)c(=O)n3C)cc1 | inactive |
| CN(C)c1ccc(/C=N/NC(=O)c2ccc(Cn3cc(Br)cn3)o2)cc1 | 9.53 µM (active) |
